This is a sample that favours compounds with a hit; in the whole collection about 5.7% have one here.
KB-3-1 cytotox – KB-3-1 parental cell cytotoxicity | KB-3-1 viability, CellTiter-Glo ATP luminescence, 72 h | Potency, µM (doses to about 46.1 µM), actives largely listed as cytotoxic | 400,000 compounds, 1.4% hits | AID 1347075; also: nearly all actives have a fitted effect of over 60% in size
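Here the drug-naive KB-3-1 line serves as comparator for MDR sub-line selectivity; cells received compound titrations, 72 h at 37 °C, then CellTiter-Glo readout.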
KB-V1 MDR tox – kills drug-selected multidrug resistant KB-V1 cells | Potency, µM (series often up to 46.1 µM), hits mostly cytotoxic | 400,000 compounds, 3.4% hits | AID 1347076 | KB-V1 MDR cells viability, CellTiter-Glo, 72 h; also: nearly all actives have a fitted effect of over 60% in size
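Potencies derive from concentration-effect curves fitted to normalized luminescence (CellTiter-Glo) of KB-V1 cells treated for 72 h at 37 degrees C in phenol-red-free DMEM containing 10% FBS.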
HT1080NT lethal – kills 2HG-producing HT-1080-NT fibrosarcoma cells; HT-1080-NT fibrosarcoma viability, CellTiter-Glo ATP luminescence, 48 h; Potency, µM (doses to about 46.1 µM), for the others: at the highest dose activity, negative = less viability, actives largely listed as cytotoxic; 360,000 compounds, 1.6% hits; AID 686970;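 also: NT is the 2HG producing partner of a matched IDH1 knockdown line; 0% = DMSO-treated cells and -100% = media-only wells without cells; nearly all actives have a fitted effect of over 55% in size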
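A 48-hour cytotoxicity screen used HT-1080-NT cells plated 2 hours before compound delivery. ATP-based CellTiter-Glo luminescence measured viability, normalized to DMSO and no-cell controls.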
HT1080 IDH1KD tx – kills HT-1080 cells with IDH1 knockdown; 360,000 compounds, 2% hits; HT-1080 IDH1 knockdown viability, ATP luminescence, 48 h; Potency, µM (titrated, usually from 46.1 µM), without a hit: at the highest dose activity, negative = toxicity, usual class: cytotoxic;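 also: 0% = DMSO wells and -100% = cell-free medium wells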
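Viability of IDH1-knockdown HT-1080 fibrosarcoma cells was assessed by CellTiter-Glo after 48 h at 37 °C with titrated compound; concentration-effect curves were classified by fit quality and response size.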
Starred values were filed as active, the others as inactive. Calls follow the shape of the dose curve; as a rule, active = well fitted curve in the direction sought with a large enough effect; inconclusive = small, poorly fitted or top-dose-only effect, or another doubt; inactive = no such curve, though single readings can be large; an effect the other way counts as inactive or inconclusive. Unless noted, % is scaled to controls: 0 for no effect and ±100 for the full control effect; potency is read from the fitted curve at half-maximal effect.

How did CCOC(=O)[C@]12Cc3cc(Cl)ccc3[C@H]1N(C)C(=O)c1ccccc12 do in these assays?
KB-3-1 cytotox: inconclusive; KB-V1 MDR tox: inactive; HT1080NT lethal: 3%; HT1080 IDH1KD tx: 1%

How did CCOC(=O)c1c(C)n(Cc2ccc3c(c2)OCO3)c2ccc(O)cc12 do in these assays?
KB-3-1 cytotox: inactive; KB-V1 MDR tox: inactive; HT1080NT lethal: -17%; HT1080 IDH1KD tx: inconclusive

How did Cc1ccc(-c2nc3c(=O)n(C)c(=O)nc-3n(C)n2)cc1 do in these assays?
KB-3-1 cytotox: 2.6µM*; KB-V1 MDR tox: 7.3µM*

Results for BrCCc1ccccc1 ?
KB-3-1 cytotox: inactive; KB-V1 MDR tox: inactive

What do the screens show for `S=P(NCCSCc1ccccc1)(N1CC1)N1CC1`?
KB-3-1 cytotox: inactive; KB-V1 MDR tox: inactive; HT1080NT lethal: -10%; HT1080 IDH1KD tx: -18%

How did O=C1NCN(c2ccccc2)C12CCN(C(c1cccc3ccccc13)c1nnnn1-c1ccc3c(c1)OCCO3)CC2 (stereo not given) do in these assays?
KB-3-1 cytotox: inactive; KB-V1 MDR tox: inconclusive; HT1080NT lethal: 2%; HT1080 IDH1KD tx: -2%

Results for CN1Cc2cnnn2-c2ccccc2C1C#N (stereo not given) ?
KB-3-1 cytotox: inconclusive; KB-V1 MDR tox: inactive; HT1080NT lethal: -11%; HT1080 IDH1KD tx: inconclusive

How did CCOc1cc(-c2nc3c(C)cccn3c2NCC2CCCO2)ccc1O (stereo not given) do in these assays?
KB-3-1 cytotox: inactive; KB-V1 MDR tox: 5.2µM*; HT1080NT lethal: -5%; HT1080 IDH1KD tx: -5%

How did COc1cc2c(cc1O)[C@@H]1Cc3ccc(OC)c(O)c3CN1CC2 do in these assays?
KB-3-1 cytotox: 5.8µM*; KB-V1 MDR tox: 7.3µM*; HT1080NT lethal: 2.6µM*; HT1080 IDH1KD tx: 2.6µM*

What do the screens show for `O=C(c1ccc2c(c1)ncn2-c1ccc(F)cc1F)N1CCC2(CC1)OCCO2`?
KB-3-1 cytotox: inconclusive; KB-V1 MDR tox: inconclusive; HT1080NT lethal: 15µM*; HT1080 IDH1KD tx: inconclusive

What do the screens show for `N=C(N)c1c(O)n(C2CCCCC2)c(=O)n(C2CCCCC2)c1=O`?
KB-3-1 cytotox: 21µM*; KB-V1 MDR tox: inactive; HT1080NT lethal: 16µM*; HT1080 IDH1KD tx: 21µM*

How did C[C@]12CC[C@@H](O)CC1=CC(=O)C1C2CC[C@]2(C)C(=O)[C@H](O)CC12 (stereo not given in full) do in these assays?
KB-3-1 cytotox: inactive; KB-V1 MDR tox: inactive; HT1080NT lethal: 0%; HT1080 IDH1KD tx: 10%

How did O=C(O)CCCc1ccc(N(CCCl)CCCl)cc1 do in these assays?
KB-3-1 cytotox: inactive; KB-V1 MDR tox: inactive; HT1080NT lethal: -7%; HT1080 IDH1KD tx: 1%

How did Cc1ccccc1-c1ccc2c(c1)C1c3c(-c4ccccc4)nnn3-c3ccccc3C(=O)N1CC2 (stereo not given) do in these assays?
KB-3-1 cytotox: inconclusive; KB-V1 MDR tox: inactive; HT1080NT lethal: -6%; HT1080 IDH1KD tx: -8%

How did Cc1ccc(CN2CCC3CCC(C3)C2)c(O)c1 (stereo not given) do in these assays?
KB-3-1 cytotox: inactive; KB-V1 MDR tox: inactive; HT1080NT lethal: 12%; HT1080 IDH1KD tx: 22%

How did COc1cc2c3c(c1OC)-c1cc(O)ccc1CC3NCC2 (stereo not given) do in these assays?
KB-3-1 cytotox: inactive; KB-V1 MDR tox: inactive; HT1080NT lethal: 1%; HT1080 IDH1KD tx: 2%

Results for C[C@]12CC[C@H]3[C@@H](CC[C@]4(O)C[C@@H](O)CC[C@]34C=O)[C@@]1(O)CC[C@@H]2C1=CC(=O)OC1 ?
KB-3-1 cytotox: 0.52µM*; KB-V1 MDR tox: 0.92µM*; HT1080NT lethal: 1.2µM*; HT1080 IDH1KD tx: 0.65µM*

Results for NC(=O)c1ccc(N)nc1 ?
KB-3-1 cytotox: inactive; KB-V1 MDR tox: inconclusive; HT1080NT lethal: 2.6µM*; HT1080 IDH1KD tx: 4.6µM*

Results for COC(=O)C[C@]1(C(=O)OC)CN(C#N)N(c2ccc(Cl)cc2)C12c1ccccc1-c1ccccc12 ?
KB-3-1 cytotox: 5.2µM*; KB-V1 MDR tox: 5.8µM*; HT1080NT lethal: 10µM*; HT1080 IDH1KD tx: 4.1µM*

Results for O=C(NCC1=C(c2ccc3ccccc3c2)C[C@@H]2CC[C@H]1N2Cc1ccco1)c1ccc([N+](=O)[O-])cc1 ?
KB-3-1 cytotox: inconclusive; KB-V1 MDR tox: inconclusive; HT1080NT lethal: -20%; HT1080 IDH1KD tx: inconclusive
